PNC assembly inh: perinucleolar compartment assembly inhibition; PC3M PTB-GFP, PNC prevalence imaging, 16 h; active compounds read low; activity change (PNC), negative = inhibition, % at 10 µM; 140,000 tested, 3.1% active; AID 2417;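 active means readout at or below -70, meaning at least 70% loss of cells showing the perinucleolar compartment, a nuclear body marking cancer cells; inconclusive means readout between -30 and a set limit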;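 further: plate controls were DMSO wells for no effect and camptothecin positive control wells for full effect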
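PC3M cells stably expressing PTB-GFP, 750–1000 cells/well, treated 16 h at 37 °C with compound (23 nl of library stock), in duplicate. After paraformaldehyde fixation and Hoechst stain, imaged at 20x; PNC prevalence scored by image analysis.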
HPGD inh: blocks human HPGD enzyme activity. P15428. Potency, µM, for the others: at the top dose activity change, negative = inhibition, most hits filed as inhibitors. 150,000 tested, 4.3% active. purified HPGD, NADH fluorescence kinetic, PGE2 substrate; further: potency means the concentration at half of the fitted maximal effect
Target sequence (P15428 whole entry, looked up): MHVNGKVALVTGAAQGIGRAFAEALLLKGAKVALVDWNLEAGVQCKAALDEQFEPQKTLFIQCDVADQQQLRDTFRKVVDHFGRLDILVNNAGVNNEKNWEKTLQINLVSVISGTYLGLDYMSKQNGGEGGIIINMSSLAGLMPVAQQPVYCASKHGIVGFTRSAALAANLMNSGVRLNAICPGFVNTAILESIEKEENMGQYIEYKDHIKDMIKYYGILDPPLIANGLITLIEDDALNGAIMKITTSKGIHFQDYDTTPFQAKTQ
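20 nM HPGD preincubated 15 min at room temperature with compound in 50 mM Tris-HCl pH 8, 0.01% Tween 20. Started with 1 mM NAD+ and 30 uM prostaglandin E2; NADH fluorescence (360/450 nm) read 5 times over 30-s intervals, last minus first.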
LMNA splice mod: modulators of lamin A splicing; HeLa LMNA splicing GFP/RFP minigene ratio, 48 h; 200,000 tested, 0.01% active; AID 1487; Potency, µM (series often up to 46.1 µM), for inactives: at the top dose ratio change, negative = inhibition, most hits filed as inhibitors; active means well fitted inhibition curve with a large enough effect in the signal ratio, with a control signal flat, not every such curve was filed as active; inconclusive means small, poorly fitted or top-dose-only effect, or effect the other way, or a change in a side signal; the % refers to the signal ratio; further: potency means the concentration at half of the fitted maximal effect
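Read-out is the ratio of GFP to DsRed2 object intensity, acquired by 488 nm laser-scanning cytometry on HeLa lamin A-EGFP minigene reporter cells. Compound incubation 48 hrs at 37 °C in Opti-MEM with 2% FBS; DMSO 0.5% final.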
ALDH1A1 block: inhibitors of human aldehyde dehydrogenase 1A1. P00352. Purified ALDH1A1, NADH fluorescence, propionaldehyde substrate. Potency, µM (titrated, usually from 75.3 µM), for the others: at the highest dose activity, negative = inhibition, actives largely listed as inhibitors. 220,000 tested, 7.3% active. AID 1030;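 further: potency means the concentration at half of the fitted maximal effect; plate controls were no enzyme wells and a reference inhibitor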
ALOX12 inhib: 12-hLO (ALOX12) enzyme inhibition. AID 1452. purified 12-hLO, xylenol orange hydroperoxide absorbance. 150,000 tested, 0.12% active. P18054. Potency, µM (series often up to 57.1 µM), inactives show at the top dose activity change, negative = inhibition, actives largely listed as inhibitors; active means well fitted inhibition curve with a large enough effect; inconclusive means small, poorly fitted or top-dose-only effect; further: potency means the concentration at half of the fitted maximal effect; nearly all actives have a fitted effect of over 55% in size
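Lipoxygenase turnover measured by absorbance at 573 and 405 nm after Fe-XO development. Human 12hLO 150 nM, arachidonate 40 uM, pH 7.0 Hepes buffer with detergent; 15 min compound preincubation, 30 min reaction.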
An asterisk follows results filed as active; u = inconclusive; x = no result given; [ ] = dose if it differs, or a comment. A selection: hits, their analogues and other compounds. The true share with any hit is near 10%. Unless noted, the call rests on the fitted dose curve; in most records, active means well fitted inhibition curve with a large enough effect (not every such curve was filed as active); inconclusive means small, poorly fitted or top-dose-only effect, or another doubt; inactive means no such curve, though single readings can be large or run the other way. Unless noted, on the % scale 0 is the no-effect control and ±100 the full control effect.

SMILES	PNC assembly inh	HPGD inh	LMNA splice mod	ALDH1A1 block	ALOX12 inhib
CCNc1nc(NC(C)C)nc(N(C#N)CCOc2ccccc2)n1	8	-8%	-8%	-1%	0%
COc1cccc([C@H](O)Cn2cc(-c3cccc(CON=C(C)C)c3)nn2)c1	x	x	x	-4%[13.5 µM]	x
COc1ccc(CC(=O)Nc2ccc3c(c2)OCO3)cc1S(=O)(=O)N1CCOCC1	16	-14%	0%	-6%	-4%
Cc1ccc(/C=C2\SC(N3CCN(C(c4ccccc4)c4ccccc4)CC3)=NC2=O)o1	-24	3.5µM*	u	-6%	-12%
C=CCN1C(=O)/C(=C/c2ccc(OC)cc2)S/C1=N/c1nccs1	12	-8%	-13%	u	-4%
O=C(O)c1ccc(NC(=S)NC(NC(=O)c2ccco2)C(Cl)(Cl)Cl)cc1 (stereo unspecified)	u	-14%	15%	40µM*	-12%
Cc1ccc(C(=O)Nc2onc(C)c2C#N)cc1	16	-4%	u	25µM*	2%
O=C(CSc1nc2scc(-c3ccco3)c2c(=O)n1-c1ccccc1)N1CCOCC1	-18	-13%	5%	u	-2%
C(/CCc1ccccc1)=N\n1cnnc1	-100*	-6%	-8%	8%	-1%
O=C(C1=NN[C@@H]2C(=O)N(c3ccccc3C(F)(F)F)C(=O)[C@H]12)c1ccc2ccccc2n1	-24	-8%	-15%	8%	-1%
N#Cc1cc2c(nc1SCC1COc3ccccc3O1)CCC2 (stereo unspecified)	17	25µM*	u	u	-4%
Cc1nnc(SCC(=O)c2cc(C)n(-c3c(C)n(C)n(-c4ccccc4)c3=O)c2C)s1	-1	-7%	-1%	-1%	-3%
O=C1CC(c2ccccc2)c2ccccc21 (stereo unspecified)	x	x	9%[46 µM]	-9%	x
CCOC(=O)c1c(NC(=O)Cn2cnc3scc(-c4ccc(C)cc4)c3c2=O)sc(C)c1C	u	-29%	-14%	14µM*	2%
Cn1c(SCc2ccc(C(=O)Nc3nccs3)cc2)nnc1-c1ccccc1	20	14µM*	-19%	u	10%
COC(=O)c1cc(NC(=O)CSc2nc(C)cc(=O)[nH]2)cc(C(=O)OC)c1	35	14µM*	-11%	1%	-8%
Cc1ccc(-c2ccc(SCC(=O)N3CCc4ccccc43)nn2)cc1	-83*	-10%	-5%	5%	3%
COc1ccccc1OCCn1cc(/C=C(\C#N)C(=O)NCc2ccco2)c2ccccc21	-2	-6%	-7%	u	-1%
COc1ccc(-n2c(SCC(=O)Nc3ccc4c(c3)OCO4)nc3c([nH]c4ccccc43)c2=O)cc1	x	x	12%[46 µM]	x	x
CC(=O)NS(=O)(=O)c1ccc(NC(=S)NC(=O)Cc2ccccc2)cc1	x	x	x	-1%	x
Cc1ccc(N=C2SC(C(=O)NCCc3ccccc3)CC(=O)N2C)cc1C (stereo unspecified)	x	x	6%[46 µM]	10µM*	x
CC(C)(C)NS(=O)(=O)c1ccc(OCC(=O)Nc2ccc3c(c2)OCCO3)cc1	1	-5%	2%	1.8µM*	-3%
O=C(NC1c2ccccc2-c2ccccc21)c1ccco1	u	-8%	11%	-3%	-6%
Cc1ccc(S(=O)(=O)NN=C2C3CC4CC(C3)CC2C4)cc1[N+](=O)[O-]	16	-17%	3%	18µM*	1%
O=C(/C=C\c1ccccc1OC(=O)c1ccccc1F)c1cc2ccccc2o1	u	28µM*	u	30%	-5%
SMILES	PNC assembly inh	HPGD inh	LMNA splice mod	ALDH1A1 block	ALOX12 inhib
O=C(CSc1nc2ccccc2s1)Nc1cc(S(=O)(=O)N2CCOCC2)ccc1O	-4	13µM*	u	1%	-11%
CCOC(=O)/C(C#N)=C/c1cc2ccccc2nc1N1CCCCC1	x	x	-12%[46 µM]	19µM*	x
OCCNc1nc(N2CCCC2)nc(N2CCCC2)n1	1	-9%	-5%	3%	-2%
O=C(N/N=C\c1cn[nH]c1-c1ccccc1)c1ccc([N+](=O)[O-])cc1	13	-14%	-2%	-9%	-5%
COc1ccccc1OCCC(=O)OCC(=O)Nc1ccc(Br)cc1	16	-5%	-14%	0%	0%
COc1ccc(CN2CCNC(=O)C2CC(=O)N2CCc3ccccc3C2)c(OC)c1 (stereo unspecified)	x	x	19%[46 µM]	-12%	x
O=C(C[n+]1ccc(C(=O)N/N=C/c2ccc(O)cc2)cc1)c1ccccc1	7	-14%	0%	1.6µM*	0%
O=C(NNC(=O)c1sc2cccc(Cl)c2c1Cl)NC1CCCCC1	17	-9%	8%	3.5µM*	3%
CCC(C)NC(=O)Cn1ccc2cc(S(=O)(=O)N3CCCCC3)ccc21 (stereo unspecified)	x	x	2%[46 µM]	x	x
CC(C)(C)c1[nH]c2ccccc2c1/C=N/O	7	2µM*	19%	10%	-10%
NC(=S)c1ccc[n+]([C@@H]2O[C@@H](COP(=O)([O-])OP(=O)(O)OC[C@H]3O[C@@H](n4cnc5c(N)ncnc54)[C@H](OP(=O)(O)O)[C@H]3O)C(O)C2O)c1 (stereo partly specified)	x	u	u	28µM*	x
CC1(C)CC(=O)C(C=Nc2ccccc2)=C(O)C1	-19	x	12%	3%	-3%
Cc1cccc(N2CCN(C(=O)c3ccc(NS(=O)(=O)c4c(C)noc4C)cc3)CC2)c1C	45	-21%	-27%	14µM*	-5%
COc1cccc(C(c2sc3nc(-c4ccco4)nn3c2O)N2CCOCC2)c1 (stereo unspecified)	x	x	15%[46 µM]	x	x
CCOC(=O)CC(=O)Nc1ccc(C(=O)OCC)cc1	2	-12%	-2%	-5%	3%
COCC(=O)Nc1ccc(S(=O)(=O)NCCc2ccccc2)cc1	-107*	-8%	u	-11%	-2%
COc1cc(-c2nnc3n(CCc4ccccc4)c(=O)c4ccccc4n23)cc(OC)c1OC	u	-27%	-3%	0.22µM*	2%
CCN1CCN(C(=O)c2ccc(CN(c3ccccc3)S(=O)(=O)c3ccccc3)cc2)CC1	u	14µM*	-11%	-6%	-2%
O=C(Oc1cc2oc(=O)cc(-c3ccccc3)c2cc1Cl)C1CCCCC1	-7	u	u	u	-16%
COCCNC(=O)c1ccc(C2SCC(=O)N2Cc2ccco2)cc1 (stereo unspecified)	x	x	x	10µM*	x
Nc1ncnc2c1ncn2[C@@H]1O[C@H](COP(=O)(O)OP(=O)(O)OC[C@H]2OC(O)[C@H](O)[C@@H]2O)[C@@H](O)[C@H]1O (stereo partly specified)	x	x	x	-5%	x
CCCCOc1ccc(C(C)NC(=O)CN2C(=O)CSc3ccc(S(=O)(=O)N4CCOCC4)cc32)cc1 (stereo unspecified)	x	x	10%[46 µM]	x	x
COC(=O)CCC(=O)COc1ccccc1C#N	9	14µM*	2%	u	-1%
NC(=O)/C(=N\OC(=O)c1ccco1)c1nc(-c2ccc(Br)cc2)cs1	3	13µM*	u	13µM*	-10%
Cc1ccccc1NS(=O)(=O)c1cc(S(C)(=O)=O)ccc1Cl	17	-2%	-16%	20µM*	-1%
O=C(OC(c1ccc(NS(=O)(=O)c2ccccc2)cc1)(C(F)(F)F)C(F)(F)F)c1ccccc1	-26	-12%	u	-3%	0%
CCN1C(=O)C(O)(C2COC(C)(C)CC2=O)c2ccccc21 (stereo unspecified)	32	-6%	-7%	u	9%
CCOc1ccc(C2C(C#N)=C(N)SC(N)=C2C#N)cc1OC	u	25µM*	4%	u	-16%

Assay outcomes (PubChem)
